Source: PubChem
Only some compounds are listed: those with a hit (about 4.2% of all), similar ones and a draw of the others.
Mito fusion act = mitochondrial division inhibition or fusion activation; 320,000 tested, 0.23% active; S. cerevisiae fusion-defective mutant growth rescue, CellTiterGlo 48 h; Potency, µM (highest dose often 46.1 µM), without a hit: at the highest dose growth rescue (activation), hits mostly activators; also: % of control where 0% means no effect; nearly all actives have a fitted effect of over 45% in size
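Growth-rescue viability read-out: after 48 h at the non-permissive 37C in glycerol/ethanol YPEG, yeast mitochondrial fusion mutants are measured by CellTiterGlo luminescence; compounds (23 nl pinned per well) restoring growth score as division inhibitors or fusion activators.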
a7 integrin act = activators of alpha7 integrin expression for muscular dystrophy; alpha7betagal myoblasts, beta-gal FDG fluorescence, 48 h; Potency, µM (titrated, usually from 38.3 µM), without a hit: at the top dose activation, actives largely listed as activators; 350,000 tested, 0.064% active; AID 624291;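 also: 100% = response of the positive control SU9516; nearly all actives have a fitted effect of over 60% in size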
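alpha7betagal+/- myoblasts (passage 13, 250/well) treated 48 h at 37C with compounds at 1:260 dilution of DMSO stock. Lysed, then beta-galactosidase activity read as FDG fluorescence (ex 480/em 540) after 30 min, with pre-read for autofluorescence.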
A-T KAP1 phos = potential ataxia-telangiectasia treatment; F2112 A-T fibroblasts, KAP-1 phosphorylation AlphaLISA; neocarzinostatin DNA damage 30 min before lysis; Potency, µM (doses to about 57.5 µM), for inactives: at the highest dose activation, hits mostly activators; 320,000 tested, 0.19% active; AID 485349; also: % of control where 0% means no effect; nearly all actives have a fitted effect of over 45% in size
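ATM-like activity read as KAP-1 phosphorylation via AlphaLISA donor/acceptor antibody pairs after lysis and 6 hr at 25C. Cells were ATM-null patient fibroblasts (F2112, hTERT), dosed 60 min, then exposed to the DSB inducer NCS for 30 min.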
SW480 rereplic = induces DNA re-replication in SW480 colon adenocarcinoma cells; 340,000 tested, 1.8% active; SW480 DNA re-replication, Hoechst DNA content imaging, 48 h; Potency, µM (highest dose often 46.1 µM), for the others: top-dose re-replication activation, most hits filed as activators; AID 624297; also: % of control where 0% means no effect; nearly all actives have a fitted effect of over 55% in size
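First, 250 cells per well were seeded. Next, compound or vehicle (23 nL) was pinned in, plates sat 48 hr at 37 C. Finally Hoechst was added for 40 min before fluorescence scanning.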
MCF10A rereplic = inducers of DNA re-replication in MCF 10A breast cells | MCF 10A DNA re-replication, Hoechst nuclear intensity, 48 h | Potency, µM (top dose mostly 46.1 µM), inactives show at the top dose activity, positive = re-replication, hits mostly activators | 350,000 tested, 2.9% active; also: % of control where 0% means no effect; nearly all actives have a fitted effect of over 50% in size
* marks the source's active call; other numbers are inactive results; u = inconclusive; x = no result shown; [ ] = remark or other dose. Calls follow the shape of the dose curve; as a rule, active = well fitted activation curve with a large enough effect; inconclusive = small, poorly fitted or top-dose-only effect; inactive = no such curve, though single readings can be large or run the other way. Potency is read from the fitted curve at half-maximal effect.

SMILES	Mito fusion act	a7 integrin act	A-T KAP1 phos	SW480 rereplic	MCF10A rereplic
CC(C)c1c(C(=O)Nc2ccccc2)c(-c2ccccc2)c(-c2ccc(F)cc2)n1CC[C@@H](O)C[C@@H](O)CC(=O)O	x	x	x	u	7%
Cc1cc(O)cc2c(=O)c3ccccc3sc12	-1%	20%	-3%	u	18µM*
COc1cnc(-c2ccccn2)nc1Sc1ccccc1	-2%	-56%	1%	u	7%
Cc1cc(C(=O)N/N=C/c2ccc(C)o2)c2ccccc2n1	3%	-15%	2%	5.8µM*	1.8µM*
O=C(NCC(=O)N1CCN(c2cccc(Cl)c2)CC1)c1ccc(Br)o1	8%	0%	-2%	u	4%
COc1ccc(-n2c(SCC(=O)Nc3cccc(C(=O)O)c3)nnc2-c2ccco2)cc1	0%	u	11%	-14%	-7%
CCn1c(SCC(=O)NC2CC2)nnc1C(C)Oc1ccccc1 (stereo not drawn)	-4%	12%	-5%	21µM*	2%
C[C@@H]1CN([C@H](C)CO)S(=O)(=O)c2ccc(C#Cc3ccccc3F)cc2O[C@H]1CN(C)C(=O)c1ccc2c(c1)OCO2	x	-63%	x	x	x
CC1C(=O)N(Cc2cn(Cc3ccco3)nn2)CCS(=O)(=O)N1Cc1ccc(-c2cccc(N(C)C)c2)cc1 (stereo not drawn)	x	25%	x	x	x
O=C1CCC(/C=C/c2ccccc2)=NN1Cc1ccccc1	3%	16%	2%	-7%	0%
O=C(O)CSc1cc(C(=O)c2ccccc2O)cn2c(=O)c3c(-c4ccccc4)csc3nc12	5%	13%	-13%	u	5.2µM*
C#CCN(C[C@H]1[C@H](OC(=O)NCc2ccco2)[C@H](OC(=O)NCc2ccco2)C[C@@H](C(=O)OC)[C@H]1C(=O)OC)S(=O)(=O)c1ccc(C)cc1	x	-32%	x	x	x
Cc1noc(C)c1COc1ccc(CC(=O)NCc2ccccc2)cc1	23%	13%	-1%	u	5.8µM*
COC1=C(OC)C(=O)C(Sc2ccc3ccccc3c2)=CC1=O	x	0%	x	18µM*	5.8µM*
COc1ccc(NC(=O)COC(=O)c2ncc(Cl)c(Cl)c2Cl)c(OC)c1	5%	-30%	-9%	-65%	-3%
CCCCN(CC)S(=O)(=O)c1ccc(C(=O)N=c2sc3cc(NC(C)=O)ccc3n2C)cc1	-1%	22%	-1%	7.3µM*	10µM*
O=C(/C=C\Nc1ccc2c(c1)OCO2)c1ccc2c(c1)OCO2	-4%	10%	-2%	3%	21µM*
CN1C(=O)C(C)(C)c2cc(S(=O)(=O)N3CCN(c4ccc(F)cc4)CC3)ccc21	-9%	-18%	2%	u	8%
FC(F)(F)c1nnc(-c2ccccc2)nc1N1CCCC1	0%	0%	2%	-3%	-3%
O=C(COC(=O)c1cc(S(=O)(=O)N2CCCC2)ccc1O)NCCc1ccccc1	4%	u	5%	-3%	-5%
O=C(CCCCCNC(=O)c1ccccc1)N/N=C/c1ccccc1O	-1%	-23%	6%	5.8µM*	u
COc1cccc2c(=O)c(SC(F)(F)C(F)C(F)(F)F)c(C)[nH]c12 (stereo not drawn)	9%	-17%	8%	16µM*	u
COc1ccc2c(c1)OC[C@H]1[C@H]2N2C(=O)c3cc(Cl)ccc3NC(=O)[C@@]2(C)[C@H]1c1ccccc1	-15%	-8%	14%	u	-5%
Cc1ccc(N/C=C/C(=O)c2sc(-c3ccccc3)nc2C)cc1	1%	-6%	9%	14%	9.2µM*
CCOC(=O)/C=c1\s/c(=C\c2ccc(C(=O)OC)cc2)c(=O)n1CC(=O)Nc1ccccc1	-2%	-7%	-2%	11%	u
O=C(Nc1cc(F)cc(F)c1)c1ccc(NCCc2ccccc2)c([N+](=O)[O-])c1	7%	4%	7%	-10%	17%
CN(Cc1ccc(N(C)C)cc1)C(=O)c1cc2ccccc2o1	30%	21%	-2%	0%	16%
CC(C)=NOc1cc(NC(=O)CCl)cc([N+](=O)[O-])c1	-40%	-53%	-4%	9.2µM*	6.5µM*
CCOC(=O)c1cc(-c2ccccc2)nc2nc(N3CCCCC3)sc12	11%	17%	2%	4%	9.2µM*
CCCOc1ccccc1/C=C(\C#N)C(=O)Nc1cccc(C)n1	9%	23%	-1%	-9%	0%
